± gives the standard deviation of the averaged measurements.
What follows are compounds tested on Drosophila ezoana antennal basiconic sensillum ab7 (assay: odor-evoked OSN spike response (post minus pre-stimulus); higher = stronger neuronal excitation). Details: odor dilution: 10^-4.
Experimental: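 Single sensillum recordings from antennal basiconic sensilla of D. ezoana. A 500 ms pulse of odorant (10^-4 in mineral oil or DMSO) was delivered; the response is the change in action potential frequency between the 1 s pre- and post-stimulus windows (spikes/s).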

| Structure (SMILES) | odor-evoked OSN spike response |
| --- | --- |
| CCCCCC(=O)OCC [ethyl hexanoate] | 74.4 ± 40 spikes/s |
| C=CC(O)CCCCC (centres undefined) [1-octen-3-ol] | 107 ± 43 spikes/s |
| CCCCCC(C)=O [2-heptanone] | 138 ± 39 spikes/s |
| C[C@H]1CCC[C@@]2(C)CCCC[C@]12O [geosmin] | 3.51 ± 21 spikes/s |
| CCCCCOC(C)=O [pentyl acetate] | 59.2 ± 30 spikes/s |
| CCCC(=O)CC [3-hexanone] | 53.1 ± 33 spikes/s |
| CCCCCCCC(C)=O [2-nonanone] | 66.8 ± 40 spikes/s |
| CCCCCCCC(C)O (centres undefined) [2-nonanol] | 52.3 ± 32 spikes/s |
| CCCCC(C)O (centres undefined) [2-hexanol] | 56.1 ± 29 spikes/s |
| CCOC(=O)CC(C)O (centres undefined) [Ethyl-3-hydroxybutyrate] | 80.1 ± 47 spikes/s |
| CCOC(=O)C(C)O (centres undefined) [Ethyl lactate] | 60.2 ± 36 spikes/s |
| CC(=O)CCC=C(C)C [6-methyl-5-hepten-2-one] | 140 ± 40 spikes/s |
| CCCCCCO [1-hexanol] | 53.6 ± 33 spikes/s |
| CCCCC(C)=O [2-hexanone] | 50.2 ± 29 spikes/s |
